Measured values as given in PubChem BioAssay (NCI).
Compounds without any hit were thinned out: in the full panel of roughly 79,000, 15% have a hit. Active and inactive are the calls of the source. Cut-off read from the data, not from the text of the source: active = growth inhibition above about 70%; inactive = the rest.

Test: NCI Yeast Anticancer Drug Screen. Data for the mec2-1 strain (AID 157)
Settings: S. cerevisiae mec2-1 strain, at 50.0 µM, stronger effect = higher value
Procedure, shortened: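 Vehicle-treated cultures served as reference for growth inhibition of compound-exposed mec2-1 yeast.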

SMILES	growth inhibition
CNC(=O)c1ccccc1C(O)c1ccc(C)cc1 (stereo not given)	-6.3% (inactive)
CCN(CCC#N)c1cccc(C)c1	1.6% (inactive)
C=CCN(CC=C)C(=O)C(=C)C	-0.05% (inactive)
CC(=O)Nc1cc(-c2ccccc2)cc(-c2ccccc2)c1	0.4% (inactive)
Nc1cc(=O)[nH]c(=S)n1-c1ccccc1	2.5% (inactive)
CCCCN(CCCC)/C(=C/C(=O)OC)C(=O)OC	8.55% (inactive)
Oc1ccc2c(c1)-c1ccccc1C2	2.9% (inactive)
Cc1ccccc1N=Nc1c(-c2ccccc2)nn(C(N)=S)c1-c1ccccc1	7.2% (inactive)
COc1ccc(CC(NC(=O)OCc2ccccc2)C(=O)O)cc1 (stereo not given)	4.15% (inactive)
Nc1cccc(CC(=O)c2ccccc2)n1	-11% (inactive)
CN(C)CC(C)(C)C(=O)c1ccc(F)cc1	5.8% (inactive)
CCCC1OCC(O)C(C(O)C(=O)CN(Cc2ccccc2)Cc2ccccc2)O1 (stereo not given)	1.35% (inactive)
O=C1C2C3C=CC(C2C(=O)N1COP(=O)(O)O)C1C2C(=O)N(COP(=O)(O)O)C(=O)C2C31 (stereo not given)	0.3% (inactive)
Cc1nc[nH]c(=O)c1N	-1.75% (inactive)
Cc1ccc(N2N=S=CC2=O)cc1	11.3% (inactive)
CC(C)(CCCCC(C)(C)C1NC(=O)N1)C1NC(=O)N1	-7.4% (inactive)
CCCCCCC(=O)OC(C)CC(C)C (stereo not given)	2.75% (inactive)
NNC(=O)CC(=O)Nc1ccccc1F	-16.9% (inactive)
Cn1c(=O)c2[nH]c(CCCCCc3nc4c([nH]3)c(=O)n(C)c(=O)n4C)nc2n(C)c1=O	7.15% (inactive)
CCCCCOc1ccc2ccccc2c1	-27.8% (inactive)

SMILES	growth inhibition
CC(O)(CNS(=O)(=O)c1ccccc1)c1ccccc1 (stereo not given)	8.8% (inactive)
O=C(/C=C/c1ccc(OCCSCCCCCCCCCCSCCOc2ccc(/C=C/C(=O)c3ccc(Cl)cc3)cc2)cc1)c1ccc(Cl)cc1	-25.1% (inactive)
CS(=O)(=O)CC(O)(c1ccccc1)c1ccccc1	-2.4% (inactive)
CC1=CC(O)C(Br)C(C)(C)C12CCC(C)(Cl)C(Br)C2 (stereo not given)	91% (active)
NCCCC(N)C(=O)O (stereo not given)	-17.4% (inactive)
CCOC(=O)Nc1nc2c(s1)c([N+](=O)[O-])cn2C	7% (inactive)
COCCNC1CCC2(SCCS2)c2[nH]c3ccccc3c21 (stereo not given)	-12.8% (inactive)
Nc1nc(Sc2ccccn2)ccc1[N+](=O)[O-]	-12.8% (inactive)
CC(=O)Nc1ccc(N=C2c3ccccc3-c3ccc([N+](=O)[O-])cc32)cc1	-10.8% (inactive)
O=C(NNC(=O)c1ccc(Cl)c(Cl)c1)c1ccc(Cl)c(Cl)c1	-56.5% (inactive)
O=S(=O)(NCCNS(=O)(=O)c1ccccc1)c1ccccc1	-13.8% (inactive)
O=C(Nc1ccc(Cl)c(Cl)c1)c1ccc(Cl)cc1	11.3% (inactive)
Nc1nc2ccccc2[nH]1	-0.3% (inactive)
CC1C(c2ccccc2)OC(c2ccccc2)N1C (stereo not given)	-6.55% (inactive)
CCCOc1ccc(OCC(=O)c2ccccc2)cc1	-32.5% (inactive)
COc1cc(/C=C\C(=O)c2cccc([N+](=O)[O-])c2)cc(OC)c1OC	30.1% (inactive)
O=C([O][Sb]([O]C(=O)C(Br)Br)([c]1ccccc1)([c]1ccccc1)[c]1ccccc1)C(Br)Br	5% (inactive)
C[N+]1(CCC[N+]2(C)CCC3(CCCCC3)CC2)CCOCC1	-0.05% (inactive)
CCCCCCCCCCCCCCCCCN(C)C(=O)OCC	-62.5% (inactive)
O=c1oc2ccccc2c2c1Sc1ccccc1N2	-22% (inactive)

Test: NCI Yeast Anticancer Drug Screen. Data for the sgs1 mgt1 strain (AID 161);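 note: 0% = growth of cultures given vehicle only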
Settings: S. cerevisiae sgs1 mgt1 strain, at 50.0 µM, stronger effect = higher value
Procedure, shortened: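 Mutant yeast exposed to compound; growth scored against vehicle-only wells.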

SMILES	growth inhibition
CNC(=O)c1ccccc1C(O)c1ccc(C)cc1 (stereo not given)	17.6% (inactive)
CCN(CCC#N)c1cccc(C)c1	-5.75% (inactive)
C=CCN(CC=C)C(=O)C(=C)C	-5.5% (inactive)
CC(=O)Nc1cc(-c2ccccc2)cc(-c2ccccc2)c1	-2.55% (inactive)
Nc1cc(=O)[nH]c(=S)n1-c1ccccc1	-12.2% (inactive)
CCCCN(CCCC)/C(=C/C(=O)OC)C(=O)OC	10.1% (inactive)
Oc1ccc2c(c1)-c1ccccc1C2	-4.5% (inactive)
Cc1ccccc1N=Nc1c(-c2ccccc2)nn(C(N)=S)c1-c1ccccc1	24.1% (inactive)
COc1ccc(CC(NC(=O)OCc2ccccc2)C(=O)O)cc1 (stereo not given)	2.7% (inactive)
Nc1cccc(CC(=O)c2ccccc2)n1	-7.9% (inactive)
CN(C)CC(C)(C)C(=O)c1ccc(F)cc1	-0.1% (inactive)
CCCC1OCC(O)C(C(O)C(=O)CN(Cc2ccccc2)Cc2ccccc2)O1 (stereo not given)	1.55% (inactive)
O=C1C2C3C=CC(C2C(=O)N1COP(=O)(O)O)C1C2C(=O)N(COP(=O)(O)O)C(=O)C2C31 (stereo not given)	0.95% (inactive)
Cc1nc[nH]c(=O)c1N	9.2% (inactive)
Cc1ccc(N2N=S=CC2=O)cc1	37.5% (inactive)
CC(C)(CCCCC(C)(C)C1NC(=O)N1)C1NC(=O)N1	-67.9% (inactive)
CCCCCCC(=O)OC(C)CC(C)C (stereo not given)	-0.75% (inactive)
NNC(=O)CC(=O)Nc1ccccc1F	-6.4% (inactive)
Cn1c(=O)c2[nH]c(CCCCCc3nc4c([nH]3)c(=O)n(C)c(=O)n4C)nc2n(C)c1=O	-27.3% (inactive)
CCCCCOc1ccc2ccccc2c1	-18.6% (inactive)

SMILES	growth inhibition
CC(O)(CNS(=O)(=O)c1ccccc1)c1ccccc1 (stereo not given)	0.6% (inactive)
O=C(/C=C/c1ccc(OCCSCCCCCCCCCCSCCOc2ccc(/C=C/C(=O)c3ccc(Cl)cc3)cc2)cc1)c1ccc(Cl)cc1	-21.9% (inactive)
CS(=O)(=O)CC(O)(c1ccccc1)c1ccccc1	9.5% (inactive)
CC1=CC(O)C(Br)C(C)(C)C12CCC(C)(Cl)C(Br)C2 (stereo not given)	89.8% (active)
NCCCC(N)C(=O)O (stereo not given)	-33.5% (inactive)
CCOC(=O)Nc1nc2c(s1)c([N+](=O)[O-])cn2C	17.1% (inactive)
COCCNC1CCC2(SCCS2)c2[nH]c3ccccc3c21 (stereo not given)	15.1% (inactive)
Nc1nc(Sc2ccccn2)ccc1[N+](=O)[O-]	-2.1% (inactive)
CC(=O)Nc1ccc(N=C2c3ccccc3-c3ccc([N+](=O)[O-])cc32)cc1	11.2% (inactive)
O=C(NNC(=O)c1ccc(Cl)c(Cl)c1)c1ccc(Cl)c(Cl)c1	-25.1% (inactive)
O=S(=O)(NCCNS(=O)(=O)c1ccccc1)c1ccccc1	10.5% (inactive)
O=C(Nc1ccc(Cl)c(Cl)c1)c1ccc(Cl)cc1	7.65% (inactive)
Nc1nc2ccccc2[nH]1	-17.7% (inactive)
CC1C(c2ccccc2)OC(c2ccccc2)N1C (stereo not given)	21.4% (inactive)
CCCOc1ccc(OCC(=O)c2ccccc2)cc1	25.8% (inactive)
COc1cc(/C=C\C(=O)c2cccc([N+](=O)[O-])c2)cc(OC)c1OC	13.9% (inactive)
O=C([O][Sb]([O]C(=O)C(Br)Br)([c]1ccccc1)([c]1ccccc1)[c]1ccccc1)C(Br)Br	20.6% (inactive)
C[N+]1(CCC[N+]2(C)CCC3(CCCCC3)CC2)CCOCC1	11.2% (inactive)
CCCCCCCCCCCCCCCCCN(C)C(=O)OCC	-55.5% (inactive)
O=c1oc2ccccc2c2c1Sc1ccccc1N2	17% (inactive)
